Reference: PubChem BioAssay (NCATS)
Records with an inconclusive call do not appear. Unmarked numbers belong to inactive results. Activity calls are given as the source filed them. Calls come from the whole dose curve; as a rule, active = well fitted inhibition curve with a large enough effect; inconclusive = small, poorly fitted or top-dose-only effect; inactive = no such curve, though single readings can be large or run the other way. Positions of bridges follow the written chain, without caps; N, C: chain ends. Non-standard residues stand in square brackets, D forms with d. Residues, ends and D or L forms follow the SMILES beside them. ξ: configuration not given here. *: point of attachment. Octanoyl(6-Me) = CCC(C)CCCCC(=O)*; ξThr(3R) = C[C@@H](O)C(N)C(=O)O; dDab = NCC[C@@H](N)C(=O)O; Dab = NCC[C@H](N)C(=O)O

Assay: BET inhibitor-based combinations targeting novel dependencies in MECOM-rearranged (r) AML: UCSD-AML1 cell line (AID 2202235); note: nearly all actives have a fitted effect of over 40% in size;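 for viability (% of control): plate controls were DMSO vehicle wells for no effect and blank wells for full effect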
Settings: UCSD-AML1 AML cells viability, CellTiter-Glo, 48 h; series mostly up to 46 µM; viability (% of control): at the top concentration
Source text: Ecotropic viral insertion site 1 (EVI1) is located on chromosome 3q26.2 as part of the MECOM (MDS and EVI1 complex) locus. Under normal hematopoiesis, EVI1 is a regulator of hematopoietic stem cell maintenance and self-renewal and EVI1 levels decrease as the cells differentiate. In approximately 5-10% of de novo acute myeloid leukemia (AML) EVI1 is aberrantly expressed, including Chromosomal inv(3)(q21;q26.2) or t(3;3)(q21;q26.2) alterations (MECOM-r) that account for about 50% of AML with EVI1 overexpression 31. AMLs with high levels of EVI1 have a poor prognosis and an overall survival time averaging between 10-14 months. EVI1 overexpression confers resistance in leukemia cells, highlighting the need to develop new targeted therapies for EVI1 overexpressing AMLs. Here, we performed an unbiased chemical drug screening by evaluating the single agent activity of a collection of 2,480 oncology-focused, approved and investigational drugs (NCATS Mechanism Interrogation Plates, MIPE v5.0) against a panel of seven AML cell lines. These included four MECOM-r cell-lines (AML-191, AML-194, UCSD-AML1 and HNT-34) and three non-MECOM-r AMLs (MV4-11, OCI-AML3 and SET-2). Exploiting the mechanistic redundancy built in the library, we identified target-level sensitivities in MECOM-r AML cells and relative activity as compared to other AML subtypes.
A collection of 2480 mechanistically annotated dugs (MIPE v5.0) was used to screen four 3q26.2 rearranged AML cell lines and three non-3q26.2 rearranged AML cell lines. This library purposely exploits redundancy by including multiple inhibitors of key onco-targets, while simultaneously encompassing mechanistic diversity, targeting more than 800 distinct mechanisms of action. Briefly, cells were seeded in 5 uL of growth media using a Multidrop Combi dispenser into 1536 well white polystyrene tissue culture treated plates (Corning) at a density of 500cells/well. For each cell-line, for each of the 2480 drugs in MIPE v5.0 library, an 11-point dose curve was generated via a 1536 pin-tool. Plates were incubated for 48 hr at standard incubator conditions, covered by a stainless steel gasketed lid to prevent evaporation. Cell viability was determined by luminescence based, Cell Titer Glo assay (Promega). In detail, 3 uL of Cell Titer Glo were added to each well and plates were incubated at room temperature for 15 min with a stainless-steel lid in place. Luminescence readings were taken using a Viewlux (PerkinElmer) with a 2 s exposure time per plate. Compound dose-response curves were normalized to DMSO and empty well controls on each plate. Quantitative drug activity data from dose-response curves was determined utilizing area Under the Curve (AUC) and Z-transformed AUC (Z-AUC, a mean-centering transformation applied to each individual cell-line screened).
Potency is the fitted concentration of half-maximal effect.

Compound | Potency | viability (% of control)
O=C(/C=C/C#Cc1cccc(NS(=O)(=O)c2ccccc2)c1)NO | 0.645 µM (active) | –
COC(=O)c1ccc2c(C(=Nc3ccc(N(C)C(=O)CN4CCN(C)CC4)cc3)c3ccccc3)c(O)[nH]c2c1 | 5.25 µM (active) | –
COc1ccc(CNc2nc(N(CCO)CCO)nc3c2ncn3C(C)C)cc1 | 7.42 µM (active) | –
Cc1[nH]c(/C=C2\C(=O)Nc3ccc(F)cc32)c(C)c1C(=O)NCCN1CCCC1 | 8.11 µM (active) | –
C[C@H](CCC(=O)O)[C@H]1CCC2C3C[C@H](O)[C@@H]4C[C@H](O)CC[C@]4(C)C3CC[C@@]21C (stereo not given in full) | – | 110%
CCCCOc1ccc(C(=O)Nc2ccc(F)cc2F)cc1 | – | 104%
COc1cc2nccc(Oc3ccc(NC(=O)Nc4ccc(F)cc4F)c(F)c3)c2cc1OC | 2.09 µM (active) | –
O=C(Nc1ccc([N+](=O)[O-])cc1Cl)c1cc(Cl)ccc1O | 1.32 µM (active) | –
O=C(O)c1cnn(-c2nc3cc(OC(F)(F)F)c(Cl)cc3[nH]2)c1 | – | 107%
O=C(c1ccc(NS(=O)(=O)c2cccc3cccnc23)cc1)N1CCN(CC2CC2)CC1 | – | 103%
CC1CNc2c(cccc2S(=O)(=O)N[C@@H](CCCN=C(N)N)C(=O)N2CC[C@@H](C)C[C@@H]2C(=O)O)C1 (stereo not given in full) | – | 105%
OC[C@H]1O[C@@H](O[C@@H]2[C@@H](CO)O[C@](O)(CO)[C@H]2O)[C@H](O)[C@@H](O)[C@H]1O | – | 108%
COc1ccc2[nH]c(S(=O)Cc3ncc(C)c(OC)c3C)nc2n1 (stereo not given) | – | 89%
CC(=O)c1c(C)c2cnc(Nc3ccc(N4CCNCC4)cn3)nc2n(C2CCCC2)c1=O | 13.2 µM (active) | –
CC1(CN2CCC(n3c(=O)[nH]c4ccccc43)CC2)OCc2ccccc2-n2cccc21 (stereo not given) | – | 123%
CC[C@@H](C)[C@H](NC(=O)[C@H](CC1CCCCC1)NC(=O)c1ccno1)C(=O)N1CCC2(CCc3ccccc32)CC1 | – | 14.3%
CN(C)CC(C)(C)CNc1nn2c(-c3ccccc3)nnc2cc1C1CCC1 | – | 112%
CN[C@@H](C)C(=O)N[C@H]1CCCC[C@H]2CC[C@@H](C(=O)N[C@@H](c3ccccc3)c3cn(CCCCc4ccc(CCCCn5cc([C@@H](NC(=O)[C@@H]6CC[C@@H]7CCCC[C@H](NC(=O)[C@H](C)NC)C(=O)N76)c6ccccc6)nn5)cc4)nn3)N2C1=O | 0.0037 µM (active) | –
CCC(C)CCCCC(=O)N[C@@H](CCN)C(=O)NC(C(=O)N[C@H](CCN)C(=O)N[C@@H]1CCNC(=O)C([C@@H](C)O)NC(=O)[C@@H](CCN)NC(=O)[C@@H](CCN)NC(=O)[C@@H](CC(C)C)NC(=O)[C@H](Cc2ccccc2)NC(=O)[C@H](CCN)NC1=O)[C@@H](C)O (stereo partly drawn) ({Octanoyl(6-Me)}-[Dab][ξThr(3R)][dDab][dDab][Dab]F[dL][dDab][dDab][ξThr(3R)]; lactam 4-C) | – | 65.7%
O=C(O)CCC1CCC(c2cc(F)ccc2F)(S(=O)(=O)c2ccc(Cl)cc2)CC1 (stereo not given) | – | 106%

Compound | Potency | viability (% of control)
CO[C@@H]1COCC[C@@H]1N[C@@H]1CC[C@@](C(=O)N2CCc3ncc(C(F)(F)F)cc3C2)(C(C)C)C1 | – | 109% [at 15.6 µM]
NC(=O)Nc1cc(-c2ccc(CN3CCOCC3)cc2)sc1C(N)=O | 1.32 µM (active) | –
Cc1ccc(-n2nc(C(C)(C)C)cc2NC(=O)Nc2ccc(OCCN3CCOCC3)c3ccccc23)cc1 | – | 108%
Cn1c(=O)c2c(ncn2CC(O)CO)n(C)c1=O (stereo not given) | – | 120%
Fc1ccc(-c2nc(-c3ccccc3F)[nH]c2-c2ccncc2)cc1 | 4.17 µM (active) | –
O=C(Nc1nc2cccc(-c3ccc(CN4CCS(=O)(=O)CC4)cc3)n2n1)C1CC1 | 5.9 µM (active) | –
Cn1cncc1C(N)(c1ccc(Cl)cc1)c1ccc2c(c1)c(-c1cccc(Cl)c1)cc(=O)n2C (stereo not given) | 0.372 µM (active) | –
CC(=O)OC[C@@H]1O[C@@H](n2ccc(=O)[nH]c2=O)[C@H](OC(C)=O)[C@H]1OC(C)=O | – | 103%
Oc1ccc2ccccc2c1SSc1c(O)ccc2ccccc12 | 23.5 µM (active) | –
NC1CCC(N[C@@H]2C[C@H]2c2ccccc2)CC1 (stereo not given in full) | 0.0019 µM (active) | –
O=C1[C@H](Cc2ccc(O)cc2)N2C(=O)CCN(C(=O)NCc3ccccc3)[C@H]2CN1Cc1cccc2ccccc12 | 9.34 µM (active) | –
COc1nc(-c2ccc3c(c2)OCO3)n(-c2ccc(NC(=O)CSc3ccccc3)cc2)n1 | – | 105%
COc1cc2c(N3CCN(C(=O)Nc4ccc(OC(C)C)cc4)CC3)ncnc2cc1OCCCN1CCCCC1 | 16.6 µM (active) | –
Cc1ccc(C(=O)c2cc(O)c(O)c([N+](=O)[O-])c2)cc1 | – | 103%
CNC[C@H](O)c1ccc(O)c(O)c1 | – | 91.7%
O=C(Nc1c(Cl)cncc1Cl)c1ccc(OC(F)F)c(OCC2CC2)c1 | – | 117%
O=C(O)[C@H](Cc1c[nH]c2ccccc12)N1C(=O)c2ccccc2C1=O | 3.32 µM (active) | –
CC(C)(C)C(=O)Oc1ccc(S(=O)(=O)Nc2ccccc2C(=O)NCC(=O)O)cc1 | – | 99.9%
Cc1cccc(-c2nn(C(=S)Nc3ccccc3)cc2-c2ccnc3ccccc23)n1 | – | 105%
O=C(O)CSCC(=O)NC1CCSC1=O (stereo not given) | – | 99.9%
